In all, about 68,000 sequences were measured (“fluorescence intensity (a.u.)”: median about 9,100, highest 2% from about 16,000 on). The sample holds the highest values, similar sequences and a random draw of the others, so the mix is not that of the screen.

The target in this test is OsWRKY34 (Oryza sativa, UniProt Q0JBA9 1-250). Nature of the test: protein-binding microarray (RPBM); PBS, 2% BSA, 51.3 ng/ul salmon testes DNA, 50 uM zinc acetate, 200 nM TF, 25 C, 1 h; high values mean tight binding. The following applies: protein: recombinant; tags: N-terminal polyhistidine and DsRed monomer fusion (pET32a); label: CyDye5-dUTP incorporated in the synthesized complementary strand; 3' TTTTT single-stranded linker to array surface; dsDNA, one strand shown. Put shortly: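 An Axon 4000B scanner gave the binding signal as per-feature fluorescence intensity in arbitrary units. This followed washing of a custom Agilent array that had been incubated for 1 h at 25 °C with 200 nM protein in PBS, 2% BSA, salmon testes DNA and 50 µM zinc acetate. The proteins were transcription factors fused at the N-terminus to polyhistidine and DsRed, expressed in E. coli BL21-CodonPlus and purified on Ni–NTA.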
Sequence of OsWRKY34 (Q0JBA9 entry or part of it): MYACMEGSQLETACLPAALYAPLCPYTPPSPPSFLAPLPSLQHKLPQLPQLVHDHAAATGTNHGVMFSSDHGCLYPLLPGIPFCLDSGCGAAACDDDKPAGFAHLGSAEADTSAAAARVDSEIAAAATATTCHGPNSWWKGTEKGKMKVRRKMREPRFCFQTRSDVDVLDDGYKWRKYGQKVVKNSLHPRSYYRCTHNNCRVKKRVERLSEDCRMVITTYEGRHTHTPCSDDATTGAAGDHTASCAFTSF
Take “TGCCGTGGGATGGGGTTGCGGGAGGAGGAGGGTGCTACTACGGAGTCACCTAGTGCAG”: the binding signal is 17000 fluorescence intensity (a.u.). The figure for “ACTTCTTGCTGATCTTCTTGGACTGCTTTTGCACCTTCTTCGGAGTCACCTAGTGCAG” is 9360 fluorescence intensity (a.u.). As for “TTTTTTTTACCGGCCTAGTTGACCACCAACCAAGCAGTACCGGAGTCACCTAGTGCAG”, the binding signal is 10100 fluorescence intensity (a.u.). Consider “CTTTTATTTAACGGATGTTTCACCATGGTCTTTACTGTAGCGGAGTCACCTAGTGCAG”, for which the binding signal is 9320 fluorescence intensity (a.u.). With “TGTCAGGTCAAATCGGGGAGGCGGGGTGCGTACCAACGGTCGGAGTCACCTAGTGCAG” the figure was 11900 fluorescence intensity (a.u.); with “GCCTATCCACAACATCGTCGCAGGCCTTCTTTTTCCCTCGCGGAGTCACCTAGTGCAG”, 8320 fluorescence intensity (a.u.). With “CTCGTGCTGCTTCCACCCCTCCCTCGTCGCCTTGCCAGTTCGGAGTCACCTAGTGCAG”, the binding signal was 9440 fluorescence intensity (a.u.). With “TACCTCCGTTTTTTAATAGATGACGCCGTTGACTTTTTCTCGGAGTCACCTAGTGCAG”, the binding signal is 25000 fluorescence intensity (a.u.). The figure for “ATCCTCTTGTTTCGTACAGGTCACTTAAATAGTTATAAAACGGAGTCACCTAGTGCAG” is 8300 fluorescence intensity (a.u.); for “ATTATTGTTGTACAGTTCTTGCCTACAGTTCGGTTTTTCTCGGAGTCACCTAGTGCAG” it is 19700 fluorescence intensity (a.u.). Turning to “TAACGATTTTTTTTTTGGGAGGGTGGGGATTTTTTTTTTCCGGAGTCACCTAGTGCAG”, the binding signal was 24100 fluorescence intensity (a.u.). With “TTCTTCGGTGGTGGTGGTGGTGGGATGGAAGAGGAGGAAGCGGAGTCACCTAGTGCAG” the figure was 25800 fluorescence intensity (a.u.); with “CTAATGGTTCTGATCGCCGTGCCTAACCCTAGCCCCATATCGGAGTCACCTAGTGCAG”, 8400 fluorescence intensity (a.u.); with “GCATTTCGTGTTCCCTTTTTGCCTTTTTTTCCCCTTTTCTCGGAGTCACCTAGTGCAG”, 10300 fluorescence intensity (a.u.).

For the sequence “TTGTTACTACATTTCCTGTACTATTTTACTGTCTGATTTACGGAGTCACCTAGTGCAG”, the binding signal was 8460 fluorescence intensity (a.u.). The figure for “ATCTGTACAGTTTGTGACTAATTTGCAAGACGAATCTTTTCGGAGTCACCTAGTGCAG” is 11500 fluorescence intensity (a.u.). The figure for “AGGTGGGGAGCGGCGGACTCGCGGTTGGGTTTGTGTGGTTCGGAGTCACCTAGTGCAG” is 14200 fluorescence intensity (a.u.); for “GTCCAGATACTAAGGTGTATGGTATTATCGGAAAACCTGTCGGAGTCACCTAGTGCAG” it is 24300 fluorescence intensity (a.u.); for “CCGCTCTGATTCGCAAACTATAACACCAAACAAACGGGCGCGGAGTCACCTAGTGCAG” it is 20100 fluorescence intensity (a.u.). As to “TATGTCACGTATAAAATTCTAATGCTAGCTAACTACCATACGGAGTCACCTAGTGCAG”, the binding signal was 8340 fluorescence intensity (a.u.).

Take “CAATGTATTCAGGTACGCCGATTATTTGGTTGGTAGTAGTCGGAGTCACCTAGTGCAG”: the binding signal is 11500 fluorescence intensity (a.u.). With “GACTTTTTATCCAACGTTTGACCATTCGTCTTATTCAAAACGGAGTCACCTAGTGCAG” the figure was 10300 fluorescence intensity (a.u.); with “TATTTGTCATTCGCTGTCTATGACATATGAGCCCTCATGTCGGAGTCACCTAGTGCAG”, 8280 fluorescence intensity (a.u.); with “AGTTTTCTTTGTTCACCTACCGTTTTTTTAGCACGTAGTTCGGAGTCACCTAGTGCAG”, 10500 fluorescence intensity (a.u.). With “TGTGCCGTGACTCGATGTGCTCCTCCATCTCTTGCTGCAACGGAGTCACCTAGTGCAG”, the binding signal is 8170 fluorescence intensity (a.u.). Consider “TCTGTATGGTCTACTTGTTTGATTGATTGATAATTTTACACGGAGTCACCTAGTGCAG”, for which the binding signal is 9240 fluorescence intensity (a.u.).

In the case of “TCTCTTTTCTCATTTTTTCGCTTGCCACATCATTTTCTATCGGAGTCACCTAGTGCAG”, the binding signal is 9600 fluorescence intensity (a.u.).

Turning to “AAAAACGTCTCAATTGTAAGCTCACTATCTAACAATTTTCCGGAGTCACCTAGTGCAG”, the binding signal is 11200 fluorescence intensity (a.u.).

For “TTCGGTTGGGTGGAGGAAGCGCGGGTGAAAAAGGTGGGGACGGAGTCACCTAGTGCAG”, the binding signal was 10600 fluorescence intensity (a.u.). With “TTATTTTCTCCACTCACTACTTGTTCGTTTAGCAATTTGTCGGAGTCACCTAGTGCAG” the figure was 8750 fluorescence intensity (a.u.).

In the case of “TGTCCTTTGTTGTGGTGTGGTGGTGGGCATCTGGACCGTTCGGAGTCACCTAGTGCAG”, the binding signal is 29700 fluorescence intensity (a.u.).

For “GGCCTCGTCTCCTACCTCGCCGACCCCGACCCCGACCACGCGGAGTCACCTAGTGCAG”, the binding signal is 8440 fluorescence intensity (a.u.). As for “TTGCTCGTATTTTCTCCCCAAAGTCATCAACTTTGATGCTCGGAGTCACCTAGTGCAG”, the binding signal was 19000 fluorescence intensity (a.u.). With “TGGCGGCGTGGAGCCGCGAGGGCGGTGGCGGCGGGGAGTTCGGAGTCACCTAGTGCAG”, the binding signal was 10400 fluorescence intensity (a.u.). With “GAGGTGGCTGGAGTGGGGTTTAGTGTTGGTTGTTAGGGATCGGAGTCACCTAGTGCAG” the figure was 13500 fluorescence intensity (a.u.); with “CTCTCCGTGCATCTATATAAACTGGCCCTGATCAATCTCACGGAGTCACCTAGTGCAG”, 9650 fluorescence intensity (a.u.); with “CGGCTAAACTCCCACGTGAACCAGACGCTGCACCAAAAACCGGAGTCACCTAGTGCAG”, 8430 fluorescence intensity (a.u.).

For the sequence “TATTGGAACTATTACGACCACATGCTCTCTTCCTACTCTCCGGAGTCACCTAGTGCAG”, the binding signal is 9770 fluorescence intensity (a.u.).

As for “GTCTTTTGGTGGGTGGGAAATCACTTCCATTTCCCATTAGCGGAGTCACCTAGTGCAG”, the binding signal is 11300 fluorescence intensity (a.u.). As to “CTGGGTGTGGGTGTGGGTCTGGGTCTGGGTGGAAGAGGAACGGAGTCACCTAGTGCAG”, the binding signal is 21200 fluorescence intensity (a.u.). For the sequence “AGCCTTATCTCTTCATCGGTTCATCCGGTGCCTGTTGTCTCGGAGTCACCTAGTGCAG”, the binding signal is 8990 fluorescence intensity (a.u.).

Turning to “TGTTGACTTTTGGATACATGTTTGACAATTCGTCTTATTTCGGAGTCACCTAGTGCAG”, the binding signal is 14700 fluorescence intensity (a.u.).

These data come from paper PMC7819943, “Rice protein-binding microarrays: a tool to detect cis-acting elements near promoter regions in rice”.
